According to ChEMBL document CHEMBL3433997, “St. Jude Leishmania screening dataset” (2016):

How the values were obtained:
Format in all cases: functional
[1] = biological target: Solute carrier family 2, facilitated glucose transporter member 1 (Homo sapiens) (UniProt P11166); test: ST_JUDE_LEISH: Cytotoxicity at 2uM final concentration against transgenic Leishmania Mexicana promastigotes LmGLUT1 that are glucose transport deficient and complemented with the human glucose transporter GLUT1. Activity is measured by DNA content using SYBR green in vitro
[2] = biological target: Hexose transporter 1 (Plasmodium falciparum) (UniProt O97467); test: ST_JUDE_LEISH: Cytotoxicity at 2uM final concentration against transgenic Leishmania Mexicana promastigotes LmPfHT that are glucose transport deficient and complemented with the Plasmodium falciparum hexose transporter. Activity is measured by DNA content using SYBR green in vitro
[3] = biological target: Glucose transporter (Leishmania mexicana) (UniProt O61059); test: ST_JUDE_LEISH: Cytotoxicity at 2uM final concentration against transgenic Leishmania Mexicana promastigotes LmGT2 that are glucose transport deficient and complemented with the L. Mexicana glucose transporter 2. Activity is measured by DNA content using SYBR green in vitro

Solute carrier family 2, facilitated glucose transporter member 1 (Homo sapiens), sequence (P11166 whole entry): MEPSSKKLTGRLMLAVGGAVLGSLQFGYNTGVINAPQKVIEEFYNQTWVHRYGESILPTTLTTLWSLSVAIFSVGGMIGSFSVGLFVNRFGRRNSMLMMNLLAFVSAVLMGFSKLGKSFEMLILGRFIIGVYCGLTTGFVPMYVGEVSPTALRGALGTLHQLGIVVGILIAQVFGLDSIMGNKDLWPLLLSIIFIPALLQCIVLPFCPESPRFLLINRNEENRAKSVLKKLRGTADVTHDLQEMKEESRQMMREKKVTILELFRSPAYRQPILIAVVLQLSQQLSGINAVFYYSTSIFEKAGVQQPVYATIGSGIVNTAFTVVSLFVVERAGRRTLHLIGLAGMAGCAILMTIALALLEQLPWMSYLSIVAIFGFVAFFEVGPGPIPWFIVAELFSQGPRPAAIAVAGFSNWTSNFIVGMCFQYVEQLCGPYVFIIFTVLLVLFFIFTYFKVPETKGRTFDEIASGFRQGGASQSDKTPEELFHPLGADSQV

| Compound | inhibition [1] | inhibition [2] | inhibition [3] |
| --- | --- | --- | --- |
| O=C(CCc1c[nH]cn1)Nc1cccc(-c2cccc(-c3nc4ccccc4[nH]3)c2)c1 | 14.3% | 13.2% | 11.3% |
| Cc1cc(Cl)ccc1OC(C)C(=O)N1CCc2ccccc21 (stereo unspecified) | -3.17% | 0.81% | -0.66% |
| CCCC(C)C(=O)N1CCOC(COCc2cccc(C(F)(F)F)c2)(c2ccc(Cl)cc2)C1 (stereo unspecified) | -0.83% | 0.15% | -1.52% |
| COc1cc(O)c2c(=O)c(OC)c(-c3cccc(Cl)c3OCC(=O)O)oc2c1OC | -2.29% | -1.48% | -0.46% |
| O=C(Nc1cccc(-c2cccc(-c3nc4ccccc4[nH]3)c2)c1)c1ccncc1 | 4.03% | 4.7% | 0.44% |
| c1ccc(CCNc2nc(NCC(c3ccccc3)c3ccccc3)c3nc[nH]c3n2)cc1 | 4.2% | 3.7% | 1.17% |
| COc1ccccc1C1CCN(C2CCC(NC(=O)/C=C/c3ccc(C(F)(F)F)cc3)CC2)CC1 (stereo unspecified) | 1.41% | 2.17% | 2.85% |
| Cc1cc(Nc2ccc(C(C)(C)C)cc2)c2[nH]ncc2n1 | 16.1% | 26.2% | 4.28% |
| CN(c1ccccc1)S(=O)(=O)c1cccc(NC(=O)c2ccc(-n3ccnc3)c([N+](=O)[O-])c2)c1 | 2.91% | 3.61% | 0.73% |
| CCN(CC)S(=O)(=O)c1ccc(C(C)NC(=O)c2ccccc2COc2ccccc2)cc1 (stereo unspecified) | 6.67% | 5.1% | 5.03% |
| CCNc1cc(C(=O)N[C@@H](Cc2ccccc2)[C@H](O)CNCc2cccc(-c3cncnc3)c2)cc(N2CCCC2=O)c1 | 3.81% | 3.48% | 4.42% |
| CCN(CC)CCN(Cc1ccc(-c2ccc(C(F)(F)F)cc2)cc1)C(=O)Cn1c(CCc2cccc(F)c2F)nc(=O)c2cc(F)c(F)cc21 | 9.33% | 7.63% | 9.47% |
| Cc1ccc(Nc2ccnc3ccc(C(F)(F)F)cc23)cc1O | 4.92% | 3.33% | 2.31% |
| O=C(N/N=C/c1nc2ccccc2[nH]1)c1cccc([N+](=O)[O-])c1 | 2.46% | 1% | 0.25% |
| COCCOCCOCCn1ccc2c3c(N)nc(N)nc3ccc21 | 4.65% | 1.94% | 2.29% |
| Cn1c2ccccc2c2c3ccccc3c(CNC(CO)(CO)CO)cc21 | 13.8% | 12.7% | 6.67% |

| Compound | inhibition [1] | inhibition [2] | inhibition [3] |
| --- | --- | --- | --- |
| O=C(NC1CC1)c1cnc(N2CCC(Oc3ccc(Cl)cc3)CC2)c(Cl)c1 | 5.36% | 2.7% | 0.49% |
| COc1cc(CNCCCNc2nc(=O)c3sccc3[nH]2)c2[nH]cc(Cl)c2c1 | 92.7% | 96.7% | 87.6% |
| Oc1cccc(Nc2ccnc3cc(-c4cc5ccccc5o4)ccc23)c1 | -0.71% | -0.27% | -2.34% |
| O=C(Nc1cccc(CN2CCCN(CCc3ccccc3)CC2)c1)c1ccc(Cl)c(Cl)c1 | 8.79% | 8.5% | -3.05% |
| COc1c(C2CCN(CCCCNC(=O)c3noc(-c4ccc(C#N)cc4)n3)CC2)ccc2c1CCCC2 | 2.99% | 1.9% | 2.85% |
| CC(C)c1ccc(C2CCN(CCCCNC(=O)c3ccc(NC(=O)c4ccc(C(F)(F)F)cc4)cc3)CC2)c(O)c1 | 4.75% | 3.96% | 1.92% |
| CC(=O)Nc1ccc(OCCCCCOc2ccc(NC(C)=O)cc2Cl)c(Cl)c1 | 1.91% | 1.52% | 1.13% |
| COc1ccc2nccc([C@@H](O)CN3CCC(NCc4cn5cc(F)ccc5n4)CC3)c2c1 | 2.06% | 2.19% | -0.13% |
| COc1ccc(CNCc2ccc(F)cc2)cc1-c1ccc(S(=O)(=O)NCCN2CCCC2)c(C)c1 | 2.82% | 3.53% | -2.85% |
| CCC(Cc1cnc2nc(N)nc(N)c2n1)c1ccc(C(=O)O)cc1 (stereo unspecified) | 1.41% | 1.88% | 2.49% |
| COc1cc2c(c(Cl)c1OC)CCN(Cc1ccccc1)CC2c1ccc(NC(=O)C(F)(F)F)cc1 (stereo unspecified) | 3.91% | 2.68% | 2.44% |
| CCc1cn2c3c(cc(C(=O)N[C@@H](Cc4ccccc4)[C@H](O)CNC4CCC4)cc13)N(C)S(=O)(=O)CC2 | 2.42% | 5.19% | 1.83% |
| CCOC(=O)c1ccc(N2CCN(c3cc(C)ccc3C)CC2)c(NC(=O)Nc2ccc(Cl)c(Cl)c2)c1 | 0.52% | 0.93% | -0.25% |
| Cc1ccc(O)cc1Nc1ccnc2cc(-c3csc(CNCCN4CCOCC4)n3)ccc12 | 1.41% | 0.86% | 1.37% |
| N#Cc1ccc2c(c1)CCN(CCC1CCC(NC(=O)c3cc4cccc([N+](=O)[O-])c4[nH]3)CC1)C2 (stereo unspecified) | 10.1% | 10.8% | 9.97% |
| CN1CCN(c2ccnc3ccc(NC(=O)Nc4ccc(-c5ccncc5)c5ccccc45)cc23)CC1 | 3.36% | 0.39% | 5.81% |
